Source: PubChem BioAssay AID1159580 (chemical genetic matrix, 2015)
Where “and” joins values, the source holds several entries; their conditions need not be identical. Equal values may be shown once. Among all 5,500 compounds or so, about 2,000 (36%) were called active. Roughly 18% stayed inconclusive and do not appear here. Cut-off read from the data, not from the text of the source: active = normalized growth mostly below about 0.91 (no sharp cut-off); inconclusive = no clear call, values can overlap the other calls; inactive = mostly above about 0.92. The list shows a part of the results.

Experiment: chemical genetic growth profiling, strain panel (AID 1159580);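 note: tested at 20 µM; growth read once vehicle control cultures reached saturation at 30 °C; 1 = growth at the plate median or of vehicle wells; lower values mean less growth of the strain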
Conditions: growth OD

Measured: normalized growth

CC1(C)NC(=O)N(c2ccc([N+](=O)[O-])c(C(F)(F)F)c2)C1=O
inactive: S. cerevisiae deletion strains, locus YJR075W, strain HOC1, hits give low values 1.01 | S. cerevisiae deletion strains, locus YKL009W, strain mrt4, hits give low values 0.969 | S. cerevisiae deletion strains, locus YKL068W, hits give low values 0.992 | S. cerevisiae deletion strains, locus YKL085W, strain MDH1 (second series), hits give low values 0.988 | S. cerevisiae deletion strains, locus YKL085W, strain MDH1, hits give low values 0.988 | S. cerevisiae deletion strains, locus YKL160W, strain elf1, hits give low values 0.988 | S. cerevisiae deletion strains, locus YKL190W, strain CNB1, hits give low values 1.01 | S. cerevisiae deletion strains, locus YKR001C, strain vps1, hits give low values 0.975 | S. cerevisiae deletion strains, locus YKR026C, strain gcn3, hits give low values 0.984 | S. cerevisiae deletion strains, locus YKR091W, strain srl3, hits give low values 0.989 | S. cerevisiae deletion strains, locus YLL001W, strain dnm1, hits give low values 0.986 | S. cerevisiae deletion strains, locus YLL026W, hits give low values 0.98 | S. cerevisiae deletion strains, locus YLL041C, strain sdh2, hits give low values 0.988 | S. cerevisiae deletion strains, locus YLR027C, strain aat2, hits give low values 0.986 | S. cerevisiae deletion strains, locus YLR039C, strain RIC1, hits give low values 0.984 | S. cerevisiae deletion strains, locus YLR058C, strain SHM2, hits give low values 1.02 | S. cerevisiae deletion strains, locus YLR102C, strain apc9, hits give low values 0.965 | S. cerevisiae deletion strains, locus YLR113W, strain HOG1, hits give low values 1.03 | S. cerevisiae deletion strains, locus YLR221C, strain rsa3, hits give low values 0.98 | S. cerevisiae deletion strains, locus YLR258W, strain gsy2, hits give low values 0.984 | S. cerevisiae deletion strains, locus YLR262C, strain YPT6 (second series), hits give low values 0.94 | S. cerevisiae deletion strains, locus YLR262C, strain YPT6, hits give low values 0.988 | S. cerevisiae deletion strains, locus YLR268W, strain sec22, hits give low values 0.974 | S. cerevisiae deletion strains, locus YLR320W, strain mms22, hits give low values 0.995 | S. cerevisiae deletion strains, locus YLR330W, strain CHS5, hits give low values 1.01 | S. cerevisiae deletion strains, locus YLR342W, strain FKS1 (second series), hits give low values 1.03 | S. cerevisiae deletion strains, locus YLR342W, strain FKS1, hits give low values 0.983 | S. cerevisiae deletion strains, locus YLR357W, strain rsc2, hits give low values 0.98 | S. cerevisiae deletion strains, locus YLR370C, strain arc18, hits give low values 0.971 | S. cerevisiae deletion strains, locus YLR371W, strain rom2, hits give low values 0.98 | S. cerevisiae deletion strains, locus YLR384C, strain iki3, hits give low values 0.989 | S. cerevisiae deletion strains, locus YLR418C, strain cdc73, hits give low values 0.942 | S. cerevisiae deletion strains, locus YML016C, strain PPZ1, hits give low values 1.02 | S. cerevisiae deletion strains, locus YML032C, strain rad52, hits give low values 0.986 | S. cerevisiae deletion strains, locus YML120C, strain ndi1, hits give low values 0.991 | S. cerevisiae deletion strains, locus YML124C, strain tub3, hits give low values 0.981 | S. cerevisiae deletion strains, locus YMR058W, strain fet3, hits give low values 0.987 | S. cerevisiae deletion strains, locus YMR078C, strain ctf18, hits give low values 0.988 | S. cerevisiae deletion strains, locus YMR125W, strain sto1, hits give low values 0.972 | S. cerevisiae deletion strains, locus YMR129W, hits give low values 0.986 | S. cerevisiae deletion strains, locus YMR205C, strain PFK2, hits give low values 0.972 | S. cerevisiae deletion strains, locus YMR223W, strain ubp8, hits give low values 0.983 | S. cerevisiae deletion strains, locus YMR231W, strain pep5, hits give low values 0.981 | S. cerevisiae deletion strains, locus YMR263W, strain SAP30, hits give low values 1 | S. cerevisiae deletion strains, locus YMR307W, strain GAS1, hits give low values 1.01 and 0.988 | S. cerevisiae deletion strains, locus YNL067W, strain RPL9B, hits give low values 0.987 | S. cerevisiae deletion strains, locus YNL071W, strain lat1, hits give low values 0.996 | S. cerevisiae deletion strains, locus YNL128W, strain TEP1, hits give low values 1 | S. cerevisiae deletion strains, locus YNL153C, strain GIM3, hits give low values 1.01 | S. cerevisiae deletion strains, locus YNL175C, strain NOP13, hits give low values 0.979 | S. cerevisiae deletion strains, locus YNL183C, strain NPR1, hits give low values 0.946 | S. cerevisiae deletion strains, locus YNL197C, strain WHI3, hits give low values 0.968 | S. cerevisiae deletion strains, locus YNL209W, strain ssb2, hits give low values 0.988 | S. cerevisiae deletion strains, locus YNL224C, strain SQS1, hits give low values 0.991 | S. cerevisiae deletion strains, locus YNL233W, strain BNI4, hits give low values 1.01 | S. cerevisiae deletion strains, locus YNL248C, strain rpa49, hits give low values 0.98 | S. cerevisiae deletion strains, locus YNL250W, strain rad50, hits give low values 0.987 | S. cerevisiae deletion strains, locus YNL271C, strain bni1, hits give low values 0.966 | S. cerevisiae deletion strains, locus YNL298W, strain CLA4, hits give low values 0.975 | S. cerevisiae deletion strains, locus YNL307C, strain MCK1, hits give low values 0.98 | S. cerevisiae deletion strains, locus YNL322C, strain KRE1 (second series), hits give low values 0.991 | S. cerevisiae deletion strains, locus YNL322C, strain KRE1, hits give low values 1.01 and 0.995 | S. cerevisiae deletion strains, locus YNR049C, strain mso1, hits give low values 0.984 | S. cerevisiae deletion strains, locus YNR052C, strain pop2, hits give low values 0.977 | S. cerevisiae deletion strains, locus YOL006C, strain TOP1, hits give low values 0.959 | S. cerevisiae deletion strains, locus YOL012C, strain htz1 0.756 | S. cerevisiae deletion strains, locus YOL147C, strain pex11, hits give low values 0.976 | S. cerevisiae deletion strains, locus YOR001W, strain rrp6, hits give low values 0.989 | S. cerevisiae deletion strains, locus YOR061W, strain CKA2, hits give low values 1.01 | S. cerevisiae deletion strains, locus YOR069W, strain VPS5, hits give low values 1.01 | S. cerevisiae deletion strains, locus YOR070C, strain gyp1, hits give low values 0.987 | S. cerevisiae deletion strains, locus YOR080W, strain dia2, hits give low values 0.987 | S. cerevisiae deletion strains, locus YOR083W, strain WHI5 (second series), hits give low values 0.979 | S. cerevisiae deletion strains, locus YOR083W, strain WHI5, hits give low values 0.99 | S. cerevisiae deletion strains, locus YOR106W, strain vam3, hits give low values 0.981 | S. cerevisiae deletion strains, locus YOR136W, strain idh2, hits give low values 0.977 | S. cerevisiae deletion strains, locus YOR144C, strain elg1, hits give low values 0.976 | S. cerevisiae deletion strains, locus YOR184W, strain ser1, hits give low values 0.975 | S. cerevisiae deletion strains, locus YOR231W, strain MKK1, hits give low values 1.01 | S. cerevisiae deletion strains, locus YOR265W, strain rbl2, hits give low values 0.987 | S. cerevisiae deletion strains, locus YOR270C, strain vph1, hits give low values 0.974 | S. cerevisiae deletion strains, locus YOR290C, strain snf2, hits give low values 0.996 | S. cerevisiae deletion strains, locus YOR316C, strain cot1, hits give low values 0.99 | S. cerevisiae deletion strains, locus YPL051W, strain arl3, hits give low values 0.985 | S. cerevisiae deletion strains, locus YPL055C, strain LGE1, hits give low values 1.01 and 0.996 | S. cerevisiae deletion strains, locus YPL078C, strain atp4, hits give low values 0.978 | S. cerevisiae deletion strains, locus YPL106C, strain sse1, hits give low values 0.962 | S. cerevisiae deletion strains, locus YPL240C, strain hsp82, hits give low values 0.987 | S. cerevisiae deletion strains, locus YPL241C, strain CIN2, hits give low values 1.01 and 0.997 | S. cerevisiae deletion strains, locus YPL256C, strain CLN2, hits give low values 0.996 | S. cerevisiae deletion strains, locus YPR119W, strain clb2, hits give low values 0.969 | S. cerevisiae deletion strains, locus YPR141C, strain kar3, hits give low values 0.99 | S. cerevisiae deletion strains, locus YPR163C, strain tif3, hits give low values 0.979 | S. cerevisiae deletion strains, locus YPR167C, strain met16, hits give low values 0.975 | S. cerevisiae deletion strains, strain wtn01, hits give low values 0.969 | S. cerevisiae strains, strain wild type, hits give low values 1
